Screens: PubChem BioAssay, National Center for Advancing Translational Sciences (NCATS)
This excerpt belongs to a sample that is enriched for hits.
KDM5B inh – blocks human KDM5B histone demethylase activity | Potency, µM (titrated, usually from 57.7 µM), actives largely listed as inhibitors | KDM5B demethylase, FDH-coupled NADH fluorescence (FDH is formaldehyde dehydrogenase) | Q9UGL1 | actives 2.6% (n = 220,000); active = well fitted inhibition curve with a large enough effect; also: nearly all actives have a fitted effect of over 70% in size
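KDM5BΔAP (200 nM final) in 50 mM HEPES pH 7.5, 0.01% Tween-20 was preincubated 10 min at RT with compound over a concentration range. Substrate mix (H3K4me3 12.5 µM, α-KG 25 µM, Fe²⁺, ascorbate, NAD⁺, FDH) was added, and NADH fluorescence change over 30 min gave dose-response curves.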
Of the large screens only hits and unclear results are named; the others gave an inactive call.

O=C(CCCC(=O)OCC(=O)c1ccc([N+](=O)[O-])cc1)Nc1cc(C(F)(F)F)ccc1Cl	none
CN(C)C(=O)c1cccc(C(F)(F)F)c1	none
COc1ccc(-c2noc(CNC(=O)c3cnn(C(C)C)c3)n2)cc1OC	none
Cc1cccc(OCc2nnc(SCc3ccc(Cl)c(Cl)c3)n2C)c1C	none
COC(=O)/C(=C\c1ccc([N+](=O)[O-])cc1)NC(C)=O	none
CCCNc1c(NC(=O)Nc2ccc(C)c(C)c2)c(=O)oc2ccccc12	none
COc1ccc(-c2cnc3[nH]cc(CC(=O)N4CCNC(=O)C4)c3c2)cc1	KDM5B inh 35µM
O=C1NCc2ccccc2CC12CCCCN2CCCc1ccccc1 (configuration not stated)	none
Cc1ccc(NN)c([N+](=O)[O-])c1	none
S=c1sc2c(s1)SCCS2	none
CC(NC(=O)/C(=C\c1cccc(Br)c1)NC(=O)c1ccco1)C(=O)O (configuration not stated)	none
COc1ccccc1S(=O)(=O)NC1CCCN(C2CCCCCC2)C1 (configuration not stated)	none
CCOP(=O)(OCC)c1nc(Cc2ccc(OC)cc2)oc1NCc1cccnc1	none
COc1ncccc1CNC(=O)Nc1nnc(C)s1	none
Cc1nc2ccccc2nc1COC(=O)c1cccnc1	none
O=C(NCc1ccc(Cl)cc1)[C@@H]1Cc2nc[nH]c2CN1Cc1cccs1	none
CC(C)NC(=S)N/N=C/C1CC=CCC1 (configuration not stated)	none
Cc1ccccc1-c1nc2cnccn2c1NCCC(=O)N(C)Cc1ccccc1	KDM5B inh 28.2µM
COCCCNC(=O)C1(C)CN(C)Cc2ccc(NCc3ccccc3)nc21 (configuration not stated)	KDM5B inh 31.6µM
COc1ccc(Cl)cc1NC(=O)CSc1nc2c(c(=O)n1C)SCC2	none
O=C1CCN(C(=O)[C@@H]2CCCN2S(=O)(=O)c2ccccc2)CCCCCCN1	none
CCc1cccc2c(C(CC(=O)NCCc3ccc(OC)c(OC)c3)c3cccc(F)c3)c[nH]c12 (configuration not stated)	none
Cc1ccccc1C(=O)N1CCCCC12Cc1ccccc1NC2=O (configuration not stated)	none
Cc1ccc(F)cc1NS(=O)(=O)c1ccc(N2CC(C(=O)O)CC2=O)cc1 (configuration not stated)	none
CC(=O)Nc1cccc(-c2cc3c(cn2)CN(Cc2ccccc2)CCN3)c1	none
CSc1ccc(NC(=O)N2CCc3nc4cc(-c5ccccc5)[nH]n4c(=O)c3C2)cc1	KDM5B inh 25µM
CCCN1C=NS(=O)(=O)c2cc(C(=O)NCCc3ccccc3)ccc21	none
Cc1ccc(C23CC4CC(C2)CC(c2csc(NC(=O)c5ccccc5)n2)(C4)C3)cc1	none
O=C(COc1ccc(-c2nnc3n2CCCC3)cc1)NCc1ccc2c(c1)OCO2	none
COc1ccc(NC(=O)Cn2c(N3CCCCC3)nc(C)c(C)c2=O)cc1Cl	none
CNC(=O)[C@@H]1CN(S(=O)(=O)c2cccnc2)C[C@H]1C1CCN(C)CC1	none
CNC(=O)c1ccc(OCc2nnc(C(C)(C)C)o2)cc1	none
COc1ccc(CN2C[C@H](O)C[C@H]2c2nc(-c3cccc(C)c3)no2)c2ccccc12	KDM5B inh 22.4µM
Nc1nc(N2CCOCC2)nc2c1C(C(=O)Nc1ccc(Br)cc1)CC(=O)N2 (configuration not stated)	none
O=C(CCc1c[nH]c2ccccc12)OCC(=O)N1CCOCC1	none
CCN(Cc1ccccc1)C(=O)c1cn(-c2cccc(Cl)c2)nn1	none
CS(=O)(=O)c1ccc2nc(NC(=O)CSCc3ccccc3)sc2c1	none
CCN1CCN(CCCN2CC3(CCN(Cc4ncc[nH]4)CC3)OC2=O)CC1	none
CCCSc1ncc(Cl)c(C(=O)Nc2ccccc2C(=O)OC)n1	none
Cc1ccc(-c2cc(=O)c3cc(Cl)cc(Cl)c3o2)cc1	none
FC(F)(F)c1cccc(N/N=C/c2cccs2)c1	none
COc1cc(/C=N/OCc2ccc(Cl)c(Cl)c2)cc(Cl)c1OC	none
NC(=O)Cc1csc(NC(=O)CCc2ncc(-c3ccccc3)o2)n1	none
O=C(c1ccsc1)N1CCC(Nc2cccnc2)C1 (configuration not stated)	KDM5B inh 13µM
CSCCC(NC(=O)c1ccc2ccccc2n1)C(=O)NC1CC1 (configuration not stated)	none
CCOC(=O)C[C@@H]1C[C@@H](C(C)C)[C@H](CNC(=O)c2ccc(F)cc2)C=C1C	none
Cc1ccc(-c2nc(CNC(=O)[C@@H](N)[C@@H](C)O)[nH]c2-c2ccccn2)cc1	none
Cc1ccc(NC(=O)c2nn(-c3ccccc3)c(=O)c3ccccc23)c(F)c1	none
O=C(C1Cn2cccc2C(=O)N1Cc1ccccc1)N1CCN(c2ncccn2)CC1 (configuration not stated)	KDM5B inh 18µM
CN1CCN(c2cc(=O)c3ccnc(N4CCN(c5ccccn5)CC4)c3o2)CC1	none
O=C(O)CCC(=O)N[C@H]1CCN2C(=O)c3cc(-c4ccccc4)ccc3NC(=O)[C@H]12	none
COCCCNC(=O)CSc1nc(-c2ccc(OC)cc2)[nH]c1-c1ccc(OC)cc1	none
O=C(Nc1nn[nH]n1)c1cccc(S(=O)(=O)N2CCCCCC2)c1	none
O=C(NCc1nnc2ccc(-c3ccccc3)nn12)c1ccncc1	KDM5B inh 28.2µM
CCCCc1c(C)[nH]c2c(C)cccc2c1=S	none
COc1ccccc1NC(=O)CSc1ccc2nnc(CCNC(=O)c3ccccc3)n2n1	none
CN(CCNC(=O)C1CCN(c2nc3cccnc3s2)CC1)C1CCCCC1	none
O=C(COC(=O)CCNS(=O)(=O)c1ccccc1)Nc1cc(Cl)ccc1Cl	none
O=C(O)/C=C/c1ccc(F)cc1	none
Cc1ccc2nc(C)cc(Nc3ccc(C)c(C)c3)c2c1	none
Cc1ccc(-c2ccc3nnc(CNC(=O)CCC4CCCC4)n3n2)cc1	KDM5B inh 28.2µM
O=C(c1ccc(OC(F)(F)F)cc1)N1CCC(NS(=O)(=O)c2cccs2)CC1	none
Cn1cc([C@@H](NC(=O)c2ccc3scnc3c2)C2CC(O)C2)cn1 (some centres not stated)	none
Cc1nnc(-c2cc(N3CCN(c4ccccn4)CC3)ccn2)n1C	none
O=C1Nc2ccc(-c3ccccc3F)cc2C(=O)N2CC[C@H](NS(=O)(=O)c3cccs3)[C@@H]12	none
CC(=O)Nc1cccc(-c2nccc3c(=O)cc(N4CCOCC4)oc23)c1	KDM5B inh 35.5µM
N#Cc1ccccc1-c1ccc(-c2cn(Cc3nnc4ccccn34)nn2)o1	KDM5B inh 28µM
CCCCn1nc(C(=O)Nc2ccc3nc(SC)sc3c2)c2ccccc2c1=O	none
CCN(CC(=O)NC(C)C)C(=O)CSc1nc2ccccc2o1	none
CC1CCCCC1NC(=S)Nc1cccc2cnccc12 (configuration not stated)	none
CCN(C(=O)/C=C/c1cccs1)C1CCCCC1	none
COC(=O)[C@@H]1Cc2ncn(Cc3ccc(Cl)cc3)c2CN1Cc1cccs1	KDM5B inh 28µM
CCCOc1nccnc1NC1CCN(S(=O)(=O)C2CC2)CC1	KDM5B inh 16µM
Cc1ccccc1CC(=O)N[C@@H]1CN(S(C)(=O)=O)C[C@H]1CN(C)C	none
O=C(NCCc1ccc(Cl)cc1)c1nc(-c2cccc(F)c2)c2cnccn12	KDM5B inh 28µM
Cc1ccc(-c2nnc3ccc(N4CCN(Cc5ccccc5)CC4)nn23)nc1	KDM5B inh 35µM
CCOC(=O)c1cc2cc(NC(=O)C3CC(=O)Nc4ccccc43)ccc2s1 (configuration not stated)	none
Cc1nc(N2CCOCC2)c2c(C(=O)N3CCN(c4cccc(C(F)(F)F)c4)CC3)c(C)oc2n1	none
Cc1nn(C)c2nc(C(C)C)cc(C(=O)N3CCN(c4nccs4)CC3)c12	none
CN(C)C(=O)C1CCCN1S(=O)(=O)c1c(Cl)cccc1Cl (configuration not stated)	none
COc1ccc(NC(=O)Cn2ccc3ccc(Cl)cc32)cc1	none
